# Shown are actives, neighbours in structure and some others; about 3.7% of the full set was active somewhere.
# Nrf2 inh – Nrf2 qHTS screen for inhibitors | A549 ARE-Fluc reporter, luciferase luminescence, 18-24 h | Potency, µM (top dose mostly 46 µM), without a hit: at the top dose activity change, negative = inhibition, most hits filed as inhibitors | 360,000 tested, 2.1% active; further: potency means the concentration at half of the fitted maximal effect; on the % scale 0 is the no-effect control and ±100 the full control effect; nearly all actives have a fitted effect of over 60% in size
#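 Two sequential reads on A549 ARE_Fluc cells exposed to compound for 18-24 h: a CellTiter-Fluor fluorescence read for viability, then a luciferase luminescence read for Nrf2/ARE activity.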
# ClpP mod – qHTS Assay for Activators of ClpP. purified B. subtilis ClpP, FRET peptide cleavage, 20 min. Potency, µM (top dose mostly 57.5 µM), inactives show top-dose activity change, negative = active. 340,000 tested, 1.9% active. AID 651965, 2013; active means well fitted falling curve with a large enough effect; inconclusive means small, poorly fitted or top-dose-only effect; inactive means no such curve, though single readings can be large or run the other way; further: potency means the concentration at half of the fitted maximal effect; the source files actives as falling curves though it sought activators and does not explain the sign; nearly all actives have a fitted effect of over 65% in size
# Target sequence (P80244 whole entry, looked up): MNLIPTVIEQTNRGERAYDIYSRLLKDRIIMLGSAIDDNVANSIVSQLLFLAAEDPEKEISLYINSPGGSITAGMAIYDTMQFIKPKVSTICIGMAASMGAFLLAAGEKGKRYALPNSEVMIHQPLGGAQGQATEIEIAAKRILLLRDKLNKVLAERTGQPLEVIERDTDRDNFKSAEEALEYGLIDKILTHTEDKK
#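 FRET quenching reversal measured ClpP activation: 10 microg/mL B. subtilis ClpP at pH 8 with the FRET-FV decapeptide, read at 430 nm after 320 nm excitation. The 20-min minus 0-min signal was scaled between DMSO/no-enzyme wells and ADEP (5.8 microM final).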
# p53 reactivation – qHTS assay for re-activators of p53 using a Luc reporter. H1299 p53-A138V BP100-luciferase reporter, luminescence, 24 h. Potency, µM (highest dose often 92.2 µM), without a hit: at the top dose activity change, positive = activation, most hits filed as activators. 320,000 tested, 0.063% active; further: potency means the concentration at half of the fitted maximal effect; % of control where 0% means no effect; nearly all actives have a fitted effect of over 45% in size
#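 H1299 (p53-null), stable ts p53-A138V + BP100-Luc; 1000 cells/well, Opti-MEM/10% FBS; cpd 4 pt, 1:5; 24 h, 37 deg C, 5% CO2; detection reagent 10 min RT; luminescence.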
# miR-21 reporter – qHTS Assay for Modulators of miRNAs and/orActivators of miR-21 | HeLa miR-21 FLuc reporter, luciferase, 48 h | Potency, µM (titrated, usually from 38.3 µM), for the others: at the highest dose activity change, positive = activation, hits mostly activators | 340,000 tested, under 10 active | AID 2288, 2010;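 further: % of control where 0% means no effect; miR-21 action dims this reporter so a rising signal means less miR-21 action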
#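 HeLa cells stably expressing CMV-driven firefly luciferase with a downstream miR-21 binding sequence, endogenously expressing miR-21, were treated with titrations (up to about 40uM final) for 48 hours at 37 degree Celsius. Luciferase luminescence was read after lysis.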
# A549 viability – Nrf2 qHTS screen for inhibitors: counterscreen for cytotoxicity. A549 ARE-Fluc cells, CellTiter-Fluor viability, 18-24 h. Potency, µM (titrated, usually from 46 µM), inactives show top-dose activity change, negative = cytotoxicity, hits mostly inhibitors. 390,000 tested, 0.16% active. AID 504648, 2011; further: potency means the concentration at half of the fitted maximal effect; on the % scale 0 is the no-effect control and ±100 the full control effect
#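 A549 ARE_Fluc cells in 5% FBS OPTI-MEM were exposed to compounds in concentration-response for 18-24 h at 37 deg C. Viability was read by CellTiter-Fluor fluorescence (Ex 405/Em 525) after 30 min, before the luciferase read.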
# Nrf2 activator – qHTS of Nrf2 Activators; AREc32 ARE-luciferase reporter (MCF7-derived line), luminescence, 24 h; Potency, µM (series often up to 46.1 µM), for the others: at the highest dose activation, most hits filed as activators; 410,000 tested, 0.31% active; further: potency means the concentration at half of the fitted maximal effect; % of control where 0% means no effect; nearly all actives have a fitted effect of over 65% in size
#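 Luminescent ARE reporter assay in AREc32_Fluc cells: overnight plating at 37 deg C, 24 hr compound incubation, Steady-Glo added, 30 min RT before reading.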
# Numbers without * were called inactive; ? = inconclusive; · = no result given; [ ] = remark or other dose. Unless noted, the call rests on the fitted dose curve; in most records, active means well fitted curve in the direction sought with a large enough effect; inconclusive means small, poorly fitted or top-dose-only effect, or another doubt; inactive means no such curve, though single readings can be large; an effect the other way counts as inactive or inconclusive.
SMILES,Nrf2 inh,ClpP mod,p53 reactivation,miR-21 reporter,A549 viability,Nrf2 activator
O=C(Nc1ccn(Cc2c(F)c(F)cc(F)c2F)n1)c1ccc(COc2ccc(Cl)cc2Cl)o1,·,-15.7%,4.8%,17.5%,-14.0%,-0.8%
Cc1ccc(Cl)cc1NC(=O)c1cc2c(=O)n3cccc(C)c3nc2n1C,-5.1%,3.7%,·,0.0%,0.2%,-0.4%
COc1ccc(CCNC(=S)NC(=O)c2ccc(Br)cc2)cc1OC,14.6µM*,0.0%,-4.1%,-9.3%,1.0%,2.7%
CC1Cc2ccccc2N1C(=O)CSc1nnc(-c2ccc(S(=O)(=O)N3CCCC3)cc2)o1 (stereo not given),-1.0%,?,-4.3%,0.2%,-7.2%,0.2%
CCCCNC(=O)CCCn1c(=O)c2ccccc2n(Cc2ccccc2C)c1=O,-9.9%,-7.2%,·,-9.6%,-3.2%,0.2%
O=C(c1noc2c1CCCCC2)N1CCN(c2ccc(Cl)cc2)CC1,8.2µM*,-1.6%,·,3.0%,-0.5%,-0.6%
CCCCCCCCCCOC(=O)Cn1c(COc2ccccc2)[n+](C)c2ccccc21,?,-1.6%,-3.8%,?,-7.7%,-2.9%
CC(C)Cc1nc2oc3c(NCc4cccnc4)ncnc3c2c2c1CCC2,0.7%,17.8µM*,-7.0%,-13.6%,-0.5%,-0.9%
COc1ccc(CCNC(=O)c2cnc3ccc(C)cn3c2=O)cc1OC,-3.8%,-20.0%,·,-10.0%,3.4%,1.2%
CCOc1ccccc1NC(=O)c1ccc2c(Cl)c3c(nc2c1)CCCC3,9.1%,-7.3%,·,-14.8%,10.0%,0.1%
CCn1c(=O)cc(SCC(=O)Nc2cc(OC)c(OC)c(OC)c2)c2ccccc21,?,-8.0%,-14.4%,0.5%,-12.2%,4.9%
Cc1ccc(Nc2nc(CSc3nnc(-c4cccnc4)n3-c3ccccc3C)cs2)cc1,-6.3%,28.2µM*,?,-0.2%,-6.9%,2.7%
COc1cccc(CCNC(=O)c2cnc3sc(N4CCCC4)nn3c2=O)c1,?,4.3%,·,3.5%,0.7%,0.1%
Cc1cccc(C(=O)NCC(=O)OCC(=O)c2ccc3ccccc3c2)c1,7.1%,?,·,·,-8.9%,·
CCn1c(=O)cc(SCC(=O)Nc2cccc(SC)c2)c2ccccc21,13µM*,?,-2.6%,-3.0%,-23.0%,3.9%
CC(=O)c1cccc(NC(=O)CSc2nc3c(=O)n(C)c(=O)n(C)c3n2C)c1,·,-0.9%,·,3.6%,-5.9%,-0.1%
Cc1cc(=O)oc2ccc(OCC(=O)NCc3ccco3)cc12,-8.8%,?,-1.3%,-5.3%,-8.2%,2.4%
Cc1ccc(C)c(N2CCN(C(=O)c3cc4c(=O)oc5ccccc5c4s3)CC2)c1,2.8%[9.27 µM],-0.7%,·,-0.7%,1.8%,-1.4%
Cc1nc(NC(C)c2ccccc2)c2oc3ccccc3c2n1 (stereo not given),13µM*,-29.5%,-16.6%,19.2%,-14.2%,3.6%
Fc1ccccc1N1CCN(c2ncnc3c2nc2n3CCCC2)CC1,20.6µM*,1.0%,·,0.1%,-6.0%,0.3%
Nc1cc(=O)nc(SCC(=O)Nc2cccc(Cl)c2)n1CCc1ccccc1,22.7%,1.4%,·,17.7%,1.9%,3.1%
Cc1occc1C(=O)O/N=C(\N)c1ccc(Cl)cc1,?,-2.3%,?,-40.6%,3.4%,6.31µM*
NC(=O)c1sc2nc(N3CCOCC3)c3c(c2c1N)CCCC3,-24.5%,15.8µM*,0.4%,-22.9%,0.1%,-0.9%
Cc1ccc(S(=O)(=O)N2CCC(C(=O)NCCc3ccccn3)CC2)cc1,-9.5%,22.4µM*,-0.1%,-1.3%,2.5%,-0.4%
Cc1cccc(N2CCN(c3nc4ccc(C)cc4n4cnnc34)CC2C)c1 (stereo not given),?,31.6µM*,·,-7.3%,-8.6%,-0.8%
SMILES,Nrf2 inh,ClpP mod,p53 reactivation,miR-21 reporter,A549 viability,Nrf2 activator
COc1ccc(-c2cc(C(F)(F)F)nc(N3CCCCCC3)n2)cc1,9.7%,22.4µM*,9.3%,-2.9%,-0.6%,0.0%
COc1cc2cc(CN(Cc3cccs3)C(=S)Nc3ccccc3)c(=O)[nH]c2cc1OC,15.0%,10µM*,-4.2%,8.0%,-12.8%,2.1%
Cc1noc(C)c1CSCC(=O)N1CCN(c2ccc([N+](=O)[O-])cc2)CC1,20.6µM*,0.4%,-2.1%,28.4%,?,4.8%
COC(=O)c1nc(NC(=O)c2ccc(Br)cc2)n[nH]1,-11.3%,-1.7%,·,-5.1%,8.0%,2.8%
CC(CNC(=O)Cn1ccc2cc(S(=O)(=O)N3CCCCC3)ccc21)c1ccccc1 (stereo not given),?,-15.4%,·,12.4%,0.4%,4.5%
CC(=O)Nc1ccccc1OCC(=O)NCCc1ccc(Cl)cc1Cl,?,31.6µM*,-8.1%,8.7%,15.4%,2.0%
Cc1ccc(CC(=O)N2CCN(c3ccc([N+](=O)[O-])cc3)CC2)cc1,20.6µM*,·,·,20.8%,?,2.1%
Cc1[nH]n2c(=O)cc(-c3ccc([N+](=O)[O-])cc3)nc2c1-c1ccccc1,?,1.5%,·,·,-28.1%,-0.9%
Cc1cc(C)n(-c2nc(C)c(C)c(=O)n2CC(=O)Nc2ccc([N+](=O)[O-])cc2)n1,·,-0.3%,·,-1.6%,-8.8%,0.4%
Cc1cc(F)ccc1S(=O)(=O)Nc1ccccc1C(=O)Nc1ncn[nH]1,-15.2%,31.6µM*,7.3%,-7.0%,5.7%,-0.1%
CCCCC(=O)NC(Nc1cc(C)ccn1)(C(=O)OCC)C(F)(F)F (stereo not given),3.7%,25.1µM*,-2.1%,-3.9%,-5.2%,-0.4%
COc1cc(-c2nnc(-c3ccc(N4CCOCC4)cc3)o2)cc(OC)c1OC,26.3%,25.1µM*,-1.5%,-1.0%,1.1%,0.3%
CCOc1ccc2[nH]c3c(N4CCc5ccccc5C4)ncnc3c2c1,?,·,1.3%,?,-26.0%,0.3%

# Screening data: PubChem BioAssay, National Center for Advancing Translational Sciences (NCATS)
